PV pol inh – inhibitors of poliovirus RNA polymerase binding and polymerization; poliovirus polymerase elongation, fluorescence polarization; hits give low values; 0.66% of 150,000 active; % elongation, % (compound at 16.7 µg/mL); P03300; in the data active = % elongation below about 90%
AID504770 – growth inhibitors of E. coli YBA685 in a screen for V. cholerae RctB (chromosome II replication) inhibitors; E. coli YBA685 rctB-dependent plasmid, OD600 growth, 3 h; hits give low values; z-score (no concentration beside the values); 0.27% of 130,000 active; in the data active = z-score below about -2, passing the limit was not always enough
MenB inh – inhibitors of Mycobacterium tuberculosis MenB enzyme | P9WNP5 | MenB enzyme assay, absorbance read-out | inhibition, % (test concentration not listed) | 0.43% of 100,000 active; in the data active = inhibition above about 21%, passing the limit was not always enough
Target sequence (P9WNP5 whole entry, looked up): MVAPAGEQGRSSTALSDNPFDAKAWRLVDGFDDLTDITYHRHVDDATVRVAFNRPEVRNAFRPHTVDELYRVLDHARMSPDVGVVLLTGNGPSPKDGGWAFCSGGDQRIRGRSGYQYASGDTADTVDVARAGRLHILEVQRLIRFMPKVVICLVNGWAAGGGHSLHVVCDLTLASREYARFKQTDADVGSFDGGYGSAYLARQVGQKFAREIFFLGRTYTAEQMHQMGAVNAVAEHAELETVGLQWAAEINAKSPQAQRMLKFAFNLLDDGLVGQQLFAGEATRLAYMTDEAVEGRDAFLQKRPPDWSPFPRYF
Mtb MbtI inh – MbtI salicylate synthase inhibition; 0.89% of 100,000 active; AID 493033; purified MbtI enzyme, fluorescence intensity read-out; inhibition, % (test concentration not listed); P9WFX0; in the data active = inhibition mostly above about 56%, no sharp cut-off; inactive = mostly below about 77%
* marks the source's active call; other numbers are inactive results; ! = not confirmed by another sample. Hits are enriched below; roughly 1.4% of the tested compounds scored in any of these assays.

What do the screens show for `O=C(CN1C(=O)CSC1=O)Nc1nccs1`?
PV pol inh: 96.0; AID504770: 0.15; MenB inh: -3.1; Mtb MbtI inh: -6.0

What do the screens show for `CC1=C(C)C(=O)C(NCc2ccco2)=CC1=O`?
PV pol inh: 74.0*; AID504770: -1.05; MenB inh: -120.0; Mtb MbtI inh: 7.5

How did Nc1ccc2nc(CCCO)[nH]c2c1 do in these assays?
PV pol inh: 54.0*; AID504770: 0.75; MenB inh: 28.4; Mtb MbtI inh: 58.9

Results for COc1ccc(C)cc1NC(=O)CSc1ccc(-c2ccccn2)nn1 ?
PV pol inh: 81.0*

What do the screens show for `Cc1nn(CCC#N)c2c1P(=S)(N1c3ccccc3CC1C)/C(=C1\N(C)c3ccccc3C1(C)C)C=N2` (stereo unspecified)?
PV pol inh: 98.0; AID504770: 1.9; MenB inh: -60.4; Mtb MbtI inh: 57.2*

How did N#CC1(C#N)C2C=CC(C2)C1(C#N)C#N do in these assays?
PV pol inh: 103.0; AID504770: -5.95*; MenB inh: -15.7; Mtb MbtI inh: 11.9

Results for O=C(Nc1ccccc1)c1cc(Cl)ccc1O ?
PV pol inh: 104.0; AID504770: -2.65*; Mtb MbtI inh: -143.8

Results for COc1ccc(-c2sc(C(=O)O)cc2C)cc1 ?
PV pol inh: 102.0; AID504770: 0.65; MenB inh: 11.1; Mtb MbtI inh: 90.1

How did O=c1c(=NNc2ccccc2)c(=O)c2ccccc12 do in these assays?
PV pol inh: 98.0; AID504770: 1.1; MenB inh: -347.5; Mtb MbtI inh: 16.2

How did O=C(OC1(C#CCN2CCCCC2)CCCCC1)c1ccccc1 do in these assays?
PV pol inh: 103.0; AID504770: -0.95; MenB inh: -8.7

Results for COc1cccc(Oc2ccc(C(F)(F)F)cc2Nc2nc3ccccc3o2)c1 ?
PV pol inh: 81.0*; AID504770: 0; MenB inh: -109.1; Mtb MbtI inh: -35.5

How did CC(C)c1ccc(N2C(=O)C=CC2=O)cc1 do in these assays?
PV pol inh: 100.0; AID504770: -0.8; MenB inh: -1.1; Mtb MbtI inh: 101.3*

How did CCOC(=O)c1c(-c2cccs2)csc1NC(=O)c1ccccc1 do in these assays?
PV pol inh: 106.0; AID504770: 1.75; MenB inh: -33.9; Mtb MbtI inh: 11.1

What do the screens show for `CN(c1ccc(-c2csc(-c3cccs3)n2)cc1)S(C)(=O)=O`?
PV pol inh: 88.0*; AID504770: -0.25; MenB inh: -17.5; Mtb MbtI inh: 39.0

What do the screens show for `O=C(Nc1cc(Cl)ccc1N1CCOCC1)c1ccc2c(c1)S(=O)(=O)N=C1CCCCCN12`?
PV pol inh: 102.0; AID504770: -0.8; MenB inh: -24.9; Mtb MbtI inh: 36.7

How did Cn1c(=O)c2conc2n(C)c1=O do in these assays?
PV pol inh: 101.0; AID504770: -1.75; MenB inh: -4.9; Mtb MbtI inh: 10.6

How did O=C(C1=Cc2sc3c(c2CS1)CCCC3)N1CCC2(CC1)OCCO2 do in these assays?
PV pol inh: 104.0; AID504770: 0.55; MenB inh: -15.3; Mtb MbtI inh: 95.1*

What do the screens show for `CCNc1ncnc2onc(C)c12`?
PV pol inh: 102.0; AID504770: -1.85; MenB inh: -9.8; Mtb MbtI inh: 5.7

What do the screens show for `CN(C)c1ccc(NC(=O)Cn2c(SCc3ccccc3F)nc3cccnc32)cc1`?
PV pol inh: 19.0*

Results for CNc1ccccc1C(=O)OCC(=O)c1ccccc1 ?
PV pol inh: 102.0; AID504770: -3.25*; MenB inh: -15.9; Mtb MbtI inh: -17.1

Results for O=C(COc1ccccc1)Nc1sc2c(c1C(=O)Nc1ccccc1Cl)CCCCC2 ?
PV pol inh: 102.0

How did CCOC(=O)c1cn(CC)c2cc(N3CCCC3)c(F)cc2c1=O do in these assays?
PV pol inh: 104.0; AID504770: 0; MenB inh: 4.0; Mtb MbtI inh: -2.4

What do the screens show for `Nn1c(SCC(=O)NCc2ccc3c(c2)OCO3)nnc1C1CC1`?
PV pol inh: 104.0; AID504770: 0.9; MenB inh: 14.3; Mtb MbtI inh: 81.2*

How did CCCCCCCc1c(COC)[nH]c(=S)[nH]c1=O do in these assays?
PV pol inh: 102.0; AID504770: -0.5; MenB inh: -30.6; Mtb MbtI inh: 55.4*

Results for CC1CC(=O)c2cnn(-c3nc4ccccc4s3)c2C1 (stereo unspecified) ?
PV pol inh: 101.0; AID504770: -0.75; MenB inh: 3.2; Mtb MbtI inh: -2.2

What do the screens show for `COC(=O)C1C(O)=C(C=Nc2ccccc2)C(=O)CC1(C)C` (stereo unspecified)?
PV pol inh: 101.0; AID504770: 0.6; MenB inh: 33.8*; Mtb MbtI inh: 30.9

Bioassay records: PubChem, ICCB-Longwood Screening Facility, Harvard Medical School
